Only some compounds are listed: those with a hit (about 2.6% of all), similar ones and a draw of the others.
HBB splice mod – hemoglobin beta splicing modulation; HBB splicing reporter cell assay, activation; EGFP reporter with mutant IVS2-654 intron; response scale: normalised to 500 nM splice-correcting PNA; Potency, µM (highest dose often 46.1 µM), inactives show at the top dose activation, hits mostly activators; 0.06% of 65,000 active; AID 925; also: potency is read from the fitted curve at half-maximal effect; 0% is about no effect
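HeLa cells stably expressing EGFP interrupted by mutant beta-globin intron 2 (IVS2-654), 500/well in 2% FCS. Treated with compound for 2 days at 37C. Splicing correction scored as total well GFP intensity (488 nm excitation, 500-520 nm emission); 500 nM antisense PNA served as control.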
GFP derepression – epigenetic GFP locus derepression in mouse cells; mouse C127i GFP locus derepression, cytometry, 30 h; Potency, µM (doses to about 46.1 µM), inactives show at the highest dose GFP derepression (activation); 0.09% of 68,000 active; also: % of control where 0% means no effect
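Locus derepression in mouse mammary C127i cells whose integrated CMV-GFP reporter is normally silent; GFP expression after 30 h compound treatment was quantified by counting fluorescent cells.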
Bst PK mod – alters activity of Bacillus stearothermophilus pyruvate kinase. purified pyruvate kinase, luminescence ATP production; ribose 5-phosphate activator present at AC10. Potency, µM. 1.2% of 51,000 active; in the data active = potency below about 11 µM; inconclusive = mostly about 12 µM to 25 µM;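 the screen sought inhibitors and activators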;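 also: potency is read from the fitted curve at half-maximal effect; scaled between full activation by ribose 5 phosphate and full inhibition by luteolin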
FLuc inh – blocks Photinus pyralis firefly luciferase activity | P08659 | purified firefly luciferase, luminescence, 8 min | Potency, µM (doses to about 57.1 µM), without a hit: at the highest dose activity change, negative = inhibition, most hits filed as inhibitors | 2.2% of 72,000 active; also: potency is read from the fitted curve at half-maximal effect; % is scaled to controls: 0 for no effect and ±100 for the full control effect; nearly all actives have a fitted effect of over 40% in size
Target sequence (P08659 whole entry, looked up): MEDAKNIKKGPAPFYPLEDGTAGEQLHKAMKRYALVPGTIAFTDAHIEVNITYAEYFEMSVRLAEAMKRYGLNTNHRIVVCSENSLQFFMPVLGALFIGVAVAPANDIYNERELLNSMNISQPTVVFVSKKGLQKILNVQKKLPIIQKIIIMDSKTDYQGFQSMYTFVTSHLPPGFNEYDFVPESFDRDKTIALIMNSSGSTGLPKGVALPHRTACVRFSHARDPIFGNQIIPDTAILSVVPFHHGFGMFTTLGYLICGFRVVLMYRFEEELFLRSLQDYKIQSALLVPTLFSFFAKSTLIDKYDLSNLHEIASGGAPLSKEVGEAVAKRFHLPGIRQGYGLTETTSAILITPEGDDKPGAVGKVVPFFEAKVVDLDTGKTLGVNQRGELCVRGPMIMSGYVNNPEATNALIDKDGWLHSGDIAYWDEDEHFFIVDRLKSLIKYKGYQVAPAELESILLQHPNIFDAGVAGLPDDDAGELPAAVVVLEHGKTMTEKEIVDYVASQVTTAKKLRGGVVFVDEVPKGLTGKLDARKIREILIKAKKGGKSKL
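Here, luciferase activity is measured as luminescence following an 8 min room-temperature reaction at 10 uM ATP, pH 7.2. Every library sample is titrated.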
* marks the source's active call; other numbers are inactive results; i = inactive; ? = inconclusive; · = not tested or not shown; ! = a repeat was not active; [ ] = dose if it differs, or a comment. Unless noted, calls follow the shape of the dose curve; as a rule, active = well fitted curve in the direction sought with a large enough effect; inconclusive = small, poorly fitted or top-dose-only effect, or another doubt; inactive = no such curve, though single readings can be large; an effect the other way counts as inactive or inconclusive.

SMILES	HBB splice mod	GFP derepression	Bst PK mod	FLuc inh
c1ccc(-c2nc(-n3ccnc3)nc(-n3ccnc3)n2)cc1	0%	-2%	0.94*	4%
CC(C)c1cc(C(=O)Nc2cc(Cl)ccc2O)no1	-2%	0%	·	16µM*
O=C1CC[C@H](NC(=O)c2ccccc2)C(=O)N1	1%[9.22 µM]	0%[9.22 µM]	·	1%[11.4 µM]
CNc1oc(-c2ccc(Cl)cc2)nc1C#N	·	0%[20.6 µM]	3.1*	-2%[25.5 µM]
O=C(NCc1nc2ccccc2[nH]1)c1ccco1	-5%[57.5 µM]	0%	>57	0%
CC(=O)c1c(C)n(C)c2ccc(OC(=O)c3ccco3)cc12	·	-2%	8.4*	-1%
NCCC[C@@H](CC(=O)N[C@@H]1CCNC[C@H]1C(=O)N[C@H](CC(=O)N[C@@H](CCC(=O)O)CC(=O)O)Cc1ccccc1)NC(=O)C[C@H](Cc1c[nH]c2ccccc12)NC(=O)[C@@H]1CCCC[C@H]1N	-1%	·	·	·
N#C/C(=C\c1ccc(O)c(O)c1)C(=O)Nc1ccccc1	1%	3%	·	25µM*!
CCOC(=O)c1c(C)[nH]c(C(=O)COC(=O)c2oc3ccc(OC)cc3c2C)c1C	-1%	-1%	>57	2%
Cn1cccc1C(=O)Nc1nc(-c2ccccn2)cs1	0%[57.5 µM]	?	i	20µM*
CN(C)/C=N/c1cnc(C(=O)c2ccc(Cl)cc2)n1C	-1%	2%	·	13µM*
O=C1c2ccccc2NC(c2ccc3c(c2)OCO3)N1O (stereo unspecified)	-1%	2%	>57	-9%
CC(C)C(=O)NC(c1ccco1)c1ccc2cccnc2c1O (stereo unspecified)	-2%[9.22 µM]	4µM*	·	1%
N/N=C1/c2ccccc2N[C@H]1OC(=O)Nc1cccc(Cl)c1	2%[9.22 µM]	0%[9.22 µM]	·	-1%[11.4 µM]
CC1CCc2c(sc3nc(SCC(=O)NCc4ccco4)nc(N)c23)C1 (stereo unspecified)	-6%[57.5 µM]	2%	i	13µM*
COc1ccc(NC(=O)C=C(C)C)cc1Cl	0%	3%	·	20µM*
C#C[C@@]1(O)CC[C@@H]2[C@@H]3CCC4=CC(=O)CC[C@@H]4[C@H]3CC[C@]21CC	-2%[20.6 µM]	5%[20.6 µM]	·	4%[25.5 µM]
Clc1cccc(Cl)c1Cn1cnc(=NCc2ccco2)c2[nH]cnc21	9%[0.369 µM]	2%	2.2*	-1%
COc1ccc2[nH]c3nc(SCc4nnc(-c5ccccc5)o4)nnc3c2c1	-4%	1%	>57	-40%
Cc1cc(C(=O)COc2cccc(-n3cnnn3)c2)c(C)n1-c1ccccc1	-4%	-1%	·	13µM*
COc1cccc2sc(Nc3nnc(-c4ccccc4Cl)o3)nc12	-2%	·	·	16µM*
O=C(NC1=NCCS1)c1ccc(-c2ccc(Cl)cc2)o1	-2%	-1%	5.4*	7.9µM*
CN(C)S(=O)(=O)c1ccc(S(=O)(=O)N(Cc2ccccn2)Cc2ccco2)cc1	-1%	0%	>57	2%
CCOC(=O)Nc1ccc(Oc2ccccc2)cc1	5%	0%	·	-29%
CCOC(=O)c1ccc(OCC(=O)c2ccc(O)cc2O)cc1	1%[1.84 µM]	3%	>57	-24%
SMILES	HBB splice mod	GFP derepression	Bst PK mod	FLuc inh
Cc1csc(NC(=O)CCn2c(=O)sc3ccccc32)n1	-3%	0%	>57	-14%
CC(=C1C2C=CC1C1C(=O)NC(=O)C21)c1ccccc1 (stereo unspecified)	16µM*	?	>57	-5%
CC(C)C(=O)Nc1ccc(NC(=O)c2cc3ccccc3o2)cc1	3%	3%	>57	-23%
COc1ccc(-c2cn3ccccc3n2)cc1OC	3%[1.84 µM]	0%	6.5*	3.2µM*
N=c1cc(C2(O)CCCCC2)n2c(nc3ccccc32)s1	-1%	-2%	1.1*	1µM*
CCNc1ncc2nc(-c3ccc(Cl)cc3)c(=O)n(CCC#N)c2n1	1%	3%[9.22 µM]	·	0%[11.4 µM]
O=C(CSc1nc2ccccc2s1)c1sc2sc3ccccc3[n+]2c1O	?	-3%[9.22 µM]	·	1%[11.4 µM]
CC1(C)Cc2c(sc3nc(-c4cccs4)n(N)c(=O)c23)CO1	-1%[57.5 µM]	0%	i	13µM*
COC(=O)c1sccc1NC(=O)c1cc2c(s1)CCCC2	0%	0%	·	20µM*
Cc1cccc(OCc2nc(-c3nonc3N)no2)c1C	-1%	-2%	>57	-2%
Cc1cc(/C=c2/sc3nc4ccccc4n3c2=O)c(C)n1-c1ccccn1	·	-4%[20.6 µM]	0.84*	0.5µM*
COC(=O)[C@H](Cc1ccccc1)NC(=O)C/C=C\[C@@H](C)[C@@H](CO)OC	1%[9.22 µM]	·	·	1%[11.4 µM]
CCCCCCC1Cc2cc(OC)c(OC)cc2C(C(C(=O)OCC)C(=O)OCC)O1 (stereo unspecified)	2%[9.22 µM]	·	·	·
CC(C)c1ccc(NC(=O)c2cccnc2)cc1	0%[0.0738 µM]	0%	·	16µM*
CC(C)OCCCNc1ncnc2c1cnn2-c1ccccc1	·	2%[20.6 µM]	8.9*	4µM*
CCc1ccc(NC(=O)c2cc(CC(C)C)on2)cc1	0%	·	·	-14%
c1ccc2c(c1)nc(Nc1ccc3c(c1)OCO3)c1nnnn12	3%	0%	8.6*	?
C=CCSc1nnc(-c2ccc(Cl)cc2Cl)o1	-1%[0.0738 µM]	0%	·	7.9µM*
COc1ccc(/C=N\n2nnc3ccccc32)cc1	-1%	4%	2.2*	3.2µM*
O=C(COC(=O)c1cc2ccccc2o1)c1ccccc1	-1%[0.0738 µM]	-2%	·	13µM*
Cc1ccc(S(=O)(=O)N2C(=O)CCC2C(=O)Nc2ccc3c(c2)OCCO3)cc1 (stereo unspecified)	4%	5%	2.3*	3%
COc1ccc(N2CC(O)=C(c3nc4ccccc4s3)C2=N)cc1	0%	0%	·	-37%
Cc1nc2cc(NC(=O)Nc3nccs3)ccc2n1C	0%	-3%	11*	6.3µM*
O=C(c1cc(-c2ccc(Cl)cc2Cl)on1)N1CCOCC1	-2%	0%	6.3*	7.9µM*
Cc1cccc(C)c1Nc1nc2ccccc2o1	-1%	·	·	-2%
SMILES	HBB splice mod	GFP derepression	Bst PK mod	FLuc inh
CC(=O)OC[C@@H]1O[C@@H](O/N=C2/C[C@@H](O)[C@@H](O)[C@@H]3[C@@H]4C(=O)N(c5cccc(Oc6ccccc6)c5)C(=O)[C@H]4CC[C@@H]23)[C@H](OC(C)=O)[C@H](OC(C)=O)[C@@H]1OC(C)=O	2%[9.22 µM]	·	·	2%[11.4 µM]
COc1cccc(C(=O)Nc2ccc(NC(=O)C3CC3)cn2)c1	0%[57.5 µM]	-3%	·	7.9µM*
CCCCCCC#Cc1cc(OC)c(OC)cc1C(N1CC(C)c2ccccc21)N1CC(C)c2ccccc21 (stereo unspecified)	4%[9.22 µM]	·	·	·
CN(C)C(=O)[C@H]1C[C@@H]1[C@H](NC(=O)OCc1ccccc1)c1ccccc1	1%	·	·	·
O=C(c1cc(-c2ccncc2)nc2ccccc12)N1CCN(c2ccccn2)CC1	5%[1.84 µM]	-2%	>57	-13%
N#Cc1ccc(CN2CCC3(CC2)CCN(C(=O)c2ccncc2)CC3)cc1	0%	0%[9.22 µM]	·	3%[11.4 µM]
Cc1cc(C)c(-c2cc([C@H](C)O/N=C3/[C@H]4OC4[C@@H](O)[C@H]4[C@H]3CCn3c(=O)n(-c5ccccc5)c(=O)n34)on2)c(C)c1 (stereo partly specified)	2%[9.22 µM]	·	·	-1%[11.4 µM]
Cc1sc(NC(=O)c2cccs2)c(C(N)=O)c1C	0%[9.22 µM]	-2%	·	13µM*
COc1ccc(-c2nn3c(-c4cccc(C)c4)nnc3s2)cc1OC	2%[57.5 µM]	2%	>57	0%
Nc1nc(-c2ccc3c(c2)CCCC3)cs1	-4%	4%	?	13µM*
COc1ccc(/C=N/c2nc3ccccc3n2C)cc1OC	1%	3%	i	20µM*
COc1cc(C(=O)Oc2c(CN3CCOCC3)cc(Cl)c3cccnc23)cc(OC)c1OC	-1%	·	·	2%
COc1cccc(NC(=O)COc2ccccc2C(N)=O)c1	0%	4%	?	7.9µM*
Cc1nnc(NC(=O)c2ccc3c(c2)C(=O)N(CC2CCCO2)C3=O)s1 (stereo unspecified)	-1%	6%	·	-21%

Assay outcomes: PubChem, National Center for Advancing Translational Sciences (NCATS)
